Measured values from PubChem BioAssay (EPA / NIEHS).
The source made the active and inactive calls. The calls were made as follows: active = hit-call score of the fitted dose curve at least 0.9, where 1 is the maximum; inactive = score below 0.9.

Biological target: Bile acid receptor (Homo sapiens) (UniProt Q96RI1)
Assay: ATG_IR1_CIS: Attagene CIS-FACTORIAL HepG2 Assay for human Nuclear Receptor Subfamily 1 Group H Member 4 (NR1H4), IR1 submotif (AID 2282946)
Details: IR1 reporter transcription, actives raise or lower the signal
In short: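 HepG2 cells transiently transfected with multiple cis-promoter-driven reporter units to measure endogenous transcription factor activity; 24 h exposure. Reporter mRNA read by RT-PCR, FAM labelling, HpaI digestion and capillary electrophoresis. Bidirectional fit versus DMSO.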

Bile acid receptor (Homo sapiens), sequence (Q96RI1 whole entry, looked up): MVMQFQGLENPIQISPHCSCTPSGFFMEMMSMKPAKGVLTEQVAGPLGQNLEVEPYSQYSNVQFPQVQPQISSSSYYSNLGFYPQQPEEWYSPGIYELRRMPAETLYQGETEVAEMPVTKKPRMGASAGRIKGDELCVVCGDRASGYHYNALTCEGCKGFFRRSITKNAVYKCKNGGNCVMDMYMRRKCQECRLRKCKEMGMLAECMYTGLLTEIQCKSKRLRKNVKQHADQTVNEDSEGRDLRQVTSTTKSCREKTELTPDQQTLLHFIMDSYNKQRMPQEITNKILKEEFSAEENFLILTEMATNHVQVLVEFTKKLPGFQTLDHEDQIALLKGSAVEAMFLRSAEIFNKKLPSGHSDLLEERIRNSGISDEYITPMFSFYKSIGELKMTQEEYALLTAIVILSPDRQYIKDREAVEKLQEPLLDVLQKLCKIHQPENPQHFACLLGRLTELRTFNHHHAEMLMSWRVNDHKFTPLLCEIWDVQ

outcome, inactive:
c1ccc2occc2c1
CN(C)CCCN1c2ccccc2Sc2ccc(Cl)cc21
CC(C)OC(=O)C(C)(C)Oc1ccc(C(=O)c2ccc(Cl)cc2)cc1
Cc1ccc(C(C)(C)C)c(O)c1
CC(=O)OC1CC(C)OC(C)O1 (stereo unspecified)
Cn1cnc2c1c(=O)[nH]c(=O)n2C
O=C(O)c1cccnc1
COC(=O)CCC(=O)OC
NC=O
O=C(O)c1[nH]n(-c2ccc(S(=O)(=O)O)cc2)c(=O)c1N=Nc1ccc(S(=O)(=O)O)cc1
CCc1nc(N)nc(N)c1-c1ccc(Cl)cc1
Nc1nc(Cl)nc2c1ncn2[C@H]1C[C@H](O)[C@@H](CO)O1
Cc1cn([C@H]2C=C[C@@H](CO)O2)c(=O)[nH]c1=O
Cc1c(C)c2c(c(C)c1O)CCC(C)(COc1ccc(CC3SC(=O)NC3=O)cc1)O2 (stereo unspecified)
CC(C)COC(=O)CCCCC(=O)OCC(C)C

Tested on: not listed separately
Assay: ATG_GRE_CIS: Attagene CIS-FACTORIAL HepG2 Assay for human Glucocorticoid Response Elements (GRE) (AID 2282947)
Details: HepG2 GRE cis-reporter, Attagene multiplex mRNA; actives raise or lower the signal
In short: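 Transiently transfected HepG2 cells carrying GRE cis-reporter units (endogenous TF activity) dosed 24 h; reporter mRNA quantified by RT-PCR, 6-FAM labelling, HpaI digestion and capillary electrophoresis. Bidirectional fit versus DMSO baseline.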

outcome, inactive:
CN(C)CCCN1c2ccccc2Sc2ccc(Cl)cc21
O=C1CCCCC1
CC(C)OC(=O)C(C)(C)Oc1ccc(C(=O)c2ccc(Cl)cc2)cc1
Nc1nc(=S)c2[nH]cnc2[nH]1
CO[C@@H]1COCC[C@@H]1N[C@@H]1CC[C@@](C(=O)N2CCc3ncc(C(F)(F)F)cc3C2)(C(C)C)C1
CCCCCCCCCCCCCCCCO
CC(=O)OC1CC(C)OC(C)O1 (stereo unspecified)
CC1(C)C(=O)NC(=O)N1CO
Cn1cnc2c1c(=O)[nH]c(=O)n2C
CC(C)(O)c1ccc(CNC(=O)c2cccnc2Oc2ccc(F)cc2)cc1
CCCC(=O)O
COC(=O)CCC(=O)OC
C#CC(O)C(CC)CCCC (stereo unspecified)
NCCOCCOCCN
CCc1nc(N)nc(N)c1-c1ccc(Cl)cc1
Nc1nc(Cl)nc2c1ncn2[C@H]1C[C@H](O)[C@@H](CO)O1
CCCCCCCCCCCCCCOS(=O)(=O)O
CC1=C(C)S(=O)(=O)CCS1(=O)=O
O=C1O[C@H]([C@H](O)CO)C(O)=C1O
CCc1cc(C2=C(C(=O)O)N(c3ccccc3C(F)(F)F)S(=O)(=O)c3ccccc32)cc2c1OCO2
OCC(CO)n1cnc(-c2ccc(F)cc2)c1-c1ccnc(Oc2ccccc2)n1
